Measured values from PubChem BioAssay (NCI).
Compounds without any hit were thinned out: in the full panel of roughly 83,000, 20% have a hit.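 Treatment: one concentration, 48 hours, 96-well format. Scoring: percent growth, with anything below 10 considered active.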 A number with no mark means an inactive call. Activity calls are given as the source filed them.

Key:
Experiment in all cases: NCI-60 one-dose screen, 48 h (100 = growth as untreated, 0 = no growth, -100 = all killed)
Details in all cases: 10 µM unless noted
[1] = system: EKVX NSCLC
[2] = system: SN12C renal
[3] = system: UO-31 renal
[4] = system: TK-10 renal
[5] = system: CAKI-1 renal
[6] = system: A498 renal
[7] = system: ACHN renal
[8] = system: CCRF-CEM leukemia
[9] = system: MOLT-4 leukemia
[10] = system: SR leukemia

Structure (SMILES) | growth [1] | growth [2] | growth [3] | growth [4] | growth [5] | growth [6] | growth [7] | growth [8] | growth [9] | growth [10]
Cc1nn(-c2ccc(Cl)cc2)c2nc3c(nc12)C(=O)C(=O)c1ccccc1-3 | 64% | 78.7% | 59.8% | 144% | 69.8% | 59.4% |  |  |  | 
CCCCC(C#N)C(N)=O (stereo not given) | 132% | 101% | 87.8% | 107% |  | 122% | 110% | 95.8% | 90.2% | 93.8%
CC1=NN(c2ccccc2Cl)C(=O)/C1=C\c1cn(S(=O)(=O)c2ccc(C)cc2)c2ccccc12 | 98% | 97.5% | 78.2% | 167% | 87.8% | 117% |  | 135% | 173% | 
CCOC(=O)c1c2c(c(C)n1Cc1ccccc1)-c1nc(N)ncc1CC2 | 88.9% | 102% | 79.7% | 103% |  | 88.2% | 92.2% | 93.7% | 95.7% | 86.2%
CC1SC(c2c(Cl)cccc2Cl)N(NC(=O)c2[nH]c3ccc(F)cc3c2-c2ccccc2)C1=O (stereo not given) | 41.8% | 33.9% | -17.6% (active) | 21.6% |  |  | 34.4% | 56.1% | 69.1% | 54.8%
O=C(Cc1ccccn1)C(F)(F)C(F)(F)C(F)(F)F | 130% | 95.2% | 91.6% | 117% |  | 126% | 111% | 97.5% | 97% | 97.9%
COc1ccc2nccc(/C=C/c3ccnc4ccc(OC)cc34)c2c1 | 105% | 118% | 97% | 148% |  | 87.9% | 102% | 59.6% | 33.1% | 21.4%
Cc1nn(-c2ccccc2)c2c1oc(=O)c1cc(Cl)ccc12 | 93.2% | 101% | 102% | 111% | 84.9% | 90.9% |  | 98.1% | 134% | 
Cc1ccc(C(=O)Nc2ccc(Cl)cc2C(=O)NCc2ccccc2)cc1 | 80.3% | 97.7% | 76.5% | 105% | 77.7% | 79.2% |  | 73.9% | 51.4% | 37.1%
CO[C@H]1CC(O[C@@H]2/C(C)=C/C[C@@H]3C[C@@H](C[C@]4(CC[C@H](C)[C@@H](C5CCCCC5)O4)O3)OC(=O)[C@@H]3C=C(C)/C(=N/O)[C@H]4OC/C(=C\C=C\[C@@H]2C)[C@]43O)O[C@@H](C)C1O (stereo not given in full) | -85.9% (active) | -82.4% (active) | -90.5% (active) | -90.4% (active) | -73.8% (active) | -96.2% (active) |  | -47.9% (active) | -36.7% (active) | 
O=[N+]([O-])c1ccc(Oc2cccc(C(F)(F)F)c2)c([N+](=O)[O-])c1 | 111% | 28.2% | 28.6% | 11.2% | 20.2% | 97.8% |  | 14.7% | 17.1% | 5.65% (active)
CC1=CC(=O)C(C(C)=Nc2ccccc2Cl)C(=O)O1 (stereo not given) | 103% | 105% | 95.8% | 126% |  | 85.7% | 98.1% | 89.2% | 101% | 118%
CC/C(=C\c1ccc(N(C)C)cc1)c1nc2ccccc2c(=O)[nH]1 | 93% | 106% | 108% | 51.1% |  | 118% | 93.4% | 110% | 140% | 77.4%
Cc1nc(N)[nH]c(=O)c1C | 100% | 87.4% | 107% | 137% |  | 216% | 111% | 94.7% | 150% | 92.2%
O=C(c1ccccc1)c1ccccc1Cl | 101% | 101% | 86.7% |  | 109% | 86.1% | 112% | 86.3% | 94.2% | 94.5%
CC[N+](CC)(CCOCCOCC[N+](CC)(CC)Cc1ccc([N+](=O)[O-])cc1)Cc1ccc([N+](=O)[O-])cc1 | 101% | 94.2% | 68.5% | 95% | 93.7% |  |  | 102% | 84.8% | 107%
O=C(Nc1ccc(Oc2ccc(NC(=O)Nc3ccc([N+](=O)[O-])cc3)cc2)cc1)Nc1ccc([N+](=O)[O-])cc1 | 17.1% | 12.1% | -4.36% (active) |  | 13.9% | 13% | 10.2% | -32% (active) | -26.4% (active) | -3.7% (active)
CC[C@]1(O)CC2CN(CCc3c([nH]c4ccccc34)[C@@](C(=O)OC)(c3cc4c(cc3OC)N(C)[C@H]3[C@@](O)(C(=O)OC)[C@H](OC(C)=O)[C@]5(CC)C=CCN6CC[C@]43[C@@H]65)C2)C1 (stereo not given in full) | 49.6% | 39.6% | 18.9% |  | 26.8% | -15.6% (active) | 21.9% | 10.7% | 16.4% | 10.2%
O=C(Nc1cccc([N+](=O)[O-])c1)c1cccc(C(=O)Nc2cccc([N+](=O)[O-])c2)c1 | 84.3% | 45.7% | 56.7% |  | 85.3% | 92.5% | 64.7% | 116% | 99.3% | 83.9%
COc1ccc(-c2c(-c3cc(OC)c(OC)c(OC)c3)noc2N)cc1 | 45.9% | 27.6% | 41.7% | 67.3% | 28.2% | 22.8% |  | 9.85% (active) | 13% | 8.86% (active)
COc1ccc(-c2nc3sccn3c2-c2ccnc(S(C)(=O)=O)n2)cc1 | 79.7% | 93.4% | -82% (active) |  | -69% (active) | 120% | 74.2% | 77.8% | 87.2% | 40.5%
Cc1nc2cc(NC(=O)CN3CCN(CCN4C(=O)c5cccc6cccc(c56)C4=O)CC3)ccc2s1 | 69.9% | 39.8% | 53.6% | 87.9% | 72.9% |  |  | 31.7% | 9.64% (active) | 22%
CC(C)[C@H]1CC[C@H]2[C@@H](CC[C@H]3[C@](C)(CN)CCC[C@]23C)C1 | 68.5% | 85.9% | 70.1% |  | 87.6% | 81.3% | 84% | 48.3% |  | 
S=c1[nH]nc2sc3ccccc3n12 | 116% | 103% | 84.2% |  | 110% | 76.1% | 99.2% | 100% | 92.7% | 88.5%
COc1ccc2c(c1)C(=O)c1c-2c(OCCN(C)C)nc2cc(OC)ccc12 | 20.6% | 22.6% | -43.7% (active) |  | 9.1% (active) | 38.4% | -78.6% (active) | 13.7% | -7.63% (active) | -29.2% (active)
COc1ccc(OC)c(NC(=O)c2cc3oc4ccccc4c3cc2O)c1 | 75.9% | 95% | 79.8% |  | 74.7% | 121% | 98.7% | 99.4% | 117% | 127%
N#CCNc1ccccc1N | 89.6% | 104% | 65.1% | 104% |  | 104% |  |  | 85.1% | 116%
Cc1c(C(N)=O)sc2nc(SCC(=O)Nc3ccc(Cl)cc3)n(-c3ccccc3)c(=O)c12 | 98.4% | 95.2% | 121% | 52.8% |  | 192% |  | 86.3% | 156% | 106%
Cc1ccc(C(C)C)cc1NC(=O)Nc1ccc([N+](=O)[O-])cc1 | 15.6% | 10.9% | -0.838% (active) |  | 10.5% | 7.54% (active) | 7.86% (active) | -14.5% (active) | -23% (active) | 3.13% (active)
Nc1ncc(-c2cnn(C3CCNCC3)c2)cc1-c1nc2cc(Cl)ccc2o1 | -27.6% (active) | -100% (active) | -100% (active) |  | -76.9% (active) | -99.9% (active) | -96.8% (active) | -100% (active) | -91.8% (active) | 
